Source: PubChem BioAssay (Tox21)
Results filed as inconclusive are left out. Calls of active or inactive are those of the source. The call rests on the fitted dose curve; in most records, active means well fitted curve in the direction sought with a large enough effect in the repeat runs; inconclusive means weak or mixed curves; inactive means no such curve, though single readings can be large; an effect the other way counts as inactive or inconclusive.

Experiments:
[1] = A CellTox Green Cytotoxicity Assay to monitor cytotoxicity in HEK293 cells - 40 hour (AID 1224871); further: nearly all actives have a fitted effect of over 45% in size
Procedure, shortened: (§1)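 HEK293 cells premixed with CellTox Green dye were seeded at 600 cells/well and left 5 h at 37 C/5% CO2 before pin transfer of 23 nL compound in DMSO. Fluorescence from dye bound to dead-cell DNA was read during 40 h treatment.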

[2] = qHTS RealTime-Glo MT Cell Viability Assay in HEK293 cells - 16 hour (AID 1224872); further: top concentration of the series differs between compounds; nearly all actives have a fitted effect of over 50% in size
Procedure, shortened: (§2)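 Luminescence generated by NanoLuc from substrate produced by living HEK293 cells served as the viability signal. Each value reflects the reading at its stated time point during continuous 40 h compound exposure at 37 C.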

[3] = qHTS RealTime-Glo MT Cell Viability Assay in HepG2 cells - 8 hour (AID 1224873); further: nearly all actives have a fitted effect of over 55% in size
Procedure, shortened: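 Real-time viability: cells seeded at 600 per well together with NanoLuc and cell-permeant prosubstrate, compounds added after 5 h incubation. Luminescence tracked at 0, 8, 16, 24, 32 and 40 h of exposure.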

[4] = qHTS RealTime-Glo MT Cell Viability Assay in HEK293 cells - 40 hour (AID 1224874); conditions: RealTime-Glo luminescence; max response: active compounds read low; further: nearly all actives have a fitted effect of over 50% in size
Procedure, shortened: (§3)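 HEK293 cells mixed with RealTime-Glo reagents (NanoLuc plus cell-permeant prosubstrate) at 600 cells/well, preincubated 5 h at 37 C/5% CO2, then given 23 nL compound in DMSO. Nonlytic luminescence from viable cells was read at 0, 8, 16, 24, 32 and 40 h.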

[5] = A CellTox Green Cytotoxicity Assay to monitor cytotoxicity in HEK293 cells - 24 hour (AID 1224875); further: series mostly up to about 77 µM; nearly all actives have a fitted effect of over 45% in size
Procedure, shortened: as §1

[6] = A CellTox Green Cytotoxicity Assay to monitor cytotoxicity in HepG2 cells - 16 hour (AID 1224876); further: nearly all actives have a fitted effect of over 45% in size
Procedure, shortened: (§4)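 HepG2 cells were seeded together with the CellTox Green dye at 600 cells/well, left 5 h at 37 C/5% CO2, then given compounds in DMSO. Fluorescence from dye bound to dead-cell DNA was read repeatedly over 40 h of treatment at 37 C.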

[7] = qHTS RealTime-Glo MT Cell Viability Assay in HepG2 cells - 32 hour (AID 1224877); further: nearly all actives have a fitted effect of over 55% in size
Procedure, shortened: (§5)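 Tox21 10K library screened in qHTS format on HepG2 cells carrying RealTime-Glo reagents. Compounds were added after a 5 h preincubation, and the luminescent signal from continuous culture was measured repeatedly during 40 h treatment.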

[8] = A CellTox Green Cytotoxicity Assay to monitor cytotoxicity in HepG2 cells - 24 hour (AID 1224878); further: nearly all actives have a fitted effect of over 45% in size
Procedure, shortened: as §4

[9] = A CellTox Green Cytotoxicity Assay to monitor cytotoxicity in HepG2 cells - 40 hour (AID 1224879); further: nearly all actives have a fitted effect of over 40% in size
Procedure, shortened: as §4

[10] = qHTS RealTime-Glo MT Cell Viability Assay in HEK293 cells - 0 hour (AID 1224880)
Procedure, shortened: as §3

[11] = A CellTox Green Cytotoxicity Assay to monitor cytotoxicity in HEK293 cells - 32 hour (AID 1224881); further: nearly all actives have a fitted effect of over 40% in size
Procedure, shortened: as §1

[12] = A CellTox Green Cytotoxicity Assay to monitor cytotoxicity in HepG2 cells - 0 hour (AID 1224882); further: nearly all actives have a fitted effect of over 35% in size
Procedure, shortened: as §4

[13] = A CellTox Green Cytotoxicity Assay to monitor cytotoxicity in HepG2 cells - 32 hour (AID 1224883); further: nearly all actives have a fitted effect of over 50% in size
Procedure, shortened: as §4

[14] = A CellTox Green Cytotoxicity Assay to monitor cytotoxicity in HEK293 cells - 8 hour (AID 1224884); further: nearly all actives have a fitted effect of over 35% in size
Procedure, shortened: as §1

[15] = qHTS RealTime-Glo MT Cell Viability Assay in HepG2 cells - 16 hour (AID 1224885); further: nearly all actives have a fitted effect of over 50% in size
Procedure, shortened: as §5

[16] = qHTS RealTime-Glo MT Cell Viability Assay in HEK293 cells - 24 hour (AID 1224886)
Procedure, shortened: as §2

[17] = qHTS RealTime-Glo MT Cell Viability Assay in HEK293 cells - 8 hour (AID 1224887)
Procedure, shortened: as §3

[18] = A CellTox Green Cytotoxicity Assay to monitor cytotoxicity in HEK293 cells - 16 hour (AID 1224888); further: nearly all actives have a fitted effect of over 35% in size
Procedure, shortened: as §1

[19] = qHTS RealTime-Glo MT Cell Viability Assay in HepG2 cells - 0 hour (AID 1224889); further: nearly all actives have a fitted effect of over 50% in size
Procedure, shortened: as §5

[20] = A CellTox Green Cytotoxicity Assay to monitor cytotoxicity in HepG2 cells - 8 hour (AID 1224890); further: nearly all actives have a fitted effect of over 45% in size
Procedure, shortened: as §4
On the % scale 0 is the no-effect control and ±100 the full control effect.

CC(C)CC(=O)O
inactive: Potency [1] | Potency [2] | outcome [3] | max response [4] 6.56% | outcome [5] | outcome [6] | outcome [7] | outcome [8] | Potency [9] | Potency [10] | Potency [11] | outcome [12] | Potency [13] | Potency [14] | outcome [15] | Potency [16] | Potency [17] | outcome [18] | Potency [19] | outcome [20]

CCNC(=O)C1CC(C)CCC1C(C)C (stereo not given)
inactive: Potency [1] | Potency [2] | outcome [3] | max response [4] 2.62% | outcome [5] | outcome [6] | outcome [7] | outcome [8] | Potency [9] | Potency [10] | Potency [11] | outcome [12] | Potency [13] | Potency [14] | outcome [15] | Potency [16] | Potency [17] | outcome [18] | Potency [19] | outcome [20]

ClCCCl
inactive: Potency [1] | Potency [2] | outcome [3] | max response [4] -0.252% | outcome [5] | outcome [6] | outcome [7] | outcome [8] | Potency [9] | Potency [10] | Potency [11] | outcome [12] | Potency [13] | Potency [14] | outcome [15] | Potency [16] | Potency [17] | outcome [18] | Potency [19] | outcome [20]

C=C1CC/C=C(\C)CC[C@@H]2[C@@H]1CC2(C)C
inactive: Potency [1] | Potency [2] | outcome [3] | max response [4] 2.22% | outcome [5] | outcome [6] | outcome [7] | outcome [8] | Potency [9] | Potency [10] | Potency [11] | outcome [12] | Potency [13] | Potency [14] | outcome [15] | Potency [16] | Potency [17] | outcome [18] | Potency [19] | outcome [20]

Cc1cc2cc3c(C)cc(=O)oc3c(C)c2o1
inactive: Potency [1] | Potency [2] | outcome [3] | max response [4] -18.2% | outcome [5] | outcome [6] | outcome [7] | outcome [8] | Potency [9] | Potency [10] | Potency [11] | outcome [12] | Potency [13] | Potency [14] | outcome [15] | Potency [16] | Potency [17] | outcome [18] | Potency [19] | outcome [20]

CCCN1C[C@H](CSC)C[C@@H]2c3cccc4[nH]cc(c34)C[C@H]21
inactive: Potency [1] | Potency [2] | outcome [3] | max response [4] -0.0801% | outcome [5] | outcome [6] | outcome [7] | outcome [8] | Potency [9] | Potency [10] | Potency [11] | outcome [12] | Potency [13] | Potency [14] | outcome [15] | Potency [16] | Potency [17] | outcome [18] | Potency [19] | outcome [20]

CCCCCCCCCC(C)=O
inactive: Potency [1] | Potency [2] | outcome [3] | max response [4] 10.3% | outcome [5] | outcome [6] | outcome [7] | outcome [8] | Potency [9] | Potency [10] | Potency [11] | outcome [12] | Potency [13] | Potency [14] | outcome [15] | Potency [16] | Potency [17] | outcome [18] | Potency [19] | outcome [20]

CCOc1cc(NC(C)=O)ccc1C(=O)OC
inactive: Potency [1] | Potency [2] | outcome [3] | max response [4] -4.96% | outcome [5] | outcome [6] | outcome [7] | outcome [8] | Potency [9] | Potency [10] | Potency [11] | outcome [12] | Potency [13] | Potency [14] | outcome [15] | Potency [16] | Potency [17] | outcome [18] | Potency [19] | outcome [20]

CN=C(NC#N)Nc1ccc(C2=NNC(=O)CC2C)cc1 (stereo not given)
inactive: Potency [1] | Potency [2] | outcome [3] | max response [4] 11.7% | outcome [5] | outcome [6] | outcome [7] | outcome [8] | Potency [9] | Potency [10] | Potency [11] | outcome [12] | Potency [13] | Potency [14] | outcome [15] | Potency [16] | Potency [17] | outcome [18] | Potency [19] | outcome [20]

COC(=O)C1CC(=O)C(C(=O)OC)CC1=O (stereo not given)
inactive: cytotoxicity increase [1] 1.85% [at 6.97 µM] | activity change, negative = cytotoxicity [2] 7.32% [at 6.97 µM] | viability change, negative = cytotoxic [3] -14.8% [at 6.97 µM] | max response [4] -0.164% | activity change [5] 2.42% [at 6.97 µM] | cytotoxicity increase [6] -5.58% [at 6.97 µM] | activity change, negative = cytotoxic [7] 12.6% [at 6.97 µM] | cytotoxicity [8] -7.82% [at 6.97 µM] | cytotoxicity increase [9] -13.2% [at 6.97 µM] | activity change, negative = cytotoxicity [10] 2.08% [at 6.97 µM] | cytotoxicity increase [11] 0.949% [at 6.97 µM] | cytotoxicity [12] -5.98% [at 6.97 µM] | cytotoxicity increase [13] -7.66% [at 6.97 µM] | cytotoxicity increase [14] 10.4% [at 6.97 µM] | activity change, negative = cytotoxic [15] -8.58% [at 6.97 µM] | activity change, negative = cytotoxicity [16] 0.682% [at 6.97 µM] | activity change, negative = cytotoxicity [17] 5.57% [at 6.97 µM] | activity change [18] 2.56% [at 6.97 µM] | activity change, negative = cytotoxicity [19] -20.4% [at 6.97 µM] | cytotoxicity increase [20] -5.53% [at 6.97 µM]

COc1ccc2c(c1)C(=O)N(CCc1ccc(S(=O)(=O)NC(=O)NC3CCCCC3)cc1)C(=O)C2(C)C
inactive: Potency [1] | Potency [2] | outcome [3] | max response [4] -9.27% | outcome [5] | outcome [6] | outcome [7] | outcome [8] | Potency [9] | Potency [10] | Potency [11] | outcome [12] | Potency [13] | Potency [14] | outcome [15] | Potency [16] | Potency [17] | outcome [18] | Potency [19] | outcome [20]

Cc1c(I)c(=O)n(-c2ccccc2)n1C
inactive: Potency [1] | Potency [2] | outcome [3] | max response [4] -1.2% | outcome [5] | outcome [6] | outcome [7] | outcome [8] | Potency [9] | Potency [10] | Potency [11] | outcome [12] | Potency [13] | Potency [14] | outcome [15] | Potency [16] | Potency [17] | outcome [18] | Potency [19] | outcome [20]
